Source: ChEMBL document CHEMBL1961873, “Compounds: GSK PKIS; Assays: Nanosyn kinase panel” (2012)

How the values were obtained:
[1] = molecular target: T1, Inhibitor of nuclear factor kappa-B kinase subunit epsilon (Homo sapiens) (UniProt Q14164); settings: at 1 µM;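 further: reported values are averaged percent inhibition figures against human IKKε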
T1 sequence (whole entry): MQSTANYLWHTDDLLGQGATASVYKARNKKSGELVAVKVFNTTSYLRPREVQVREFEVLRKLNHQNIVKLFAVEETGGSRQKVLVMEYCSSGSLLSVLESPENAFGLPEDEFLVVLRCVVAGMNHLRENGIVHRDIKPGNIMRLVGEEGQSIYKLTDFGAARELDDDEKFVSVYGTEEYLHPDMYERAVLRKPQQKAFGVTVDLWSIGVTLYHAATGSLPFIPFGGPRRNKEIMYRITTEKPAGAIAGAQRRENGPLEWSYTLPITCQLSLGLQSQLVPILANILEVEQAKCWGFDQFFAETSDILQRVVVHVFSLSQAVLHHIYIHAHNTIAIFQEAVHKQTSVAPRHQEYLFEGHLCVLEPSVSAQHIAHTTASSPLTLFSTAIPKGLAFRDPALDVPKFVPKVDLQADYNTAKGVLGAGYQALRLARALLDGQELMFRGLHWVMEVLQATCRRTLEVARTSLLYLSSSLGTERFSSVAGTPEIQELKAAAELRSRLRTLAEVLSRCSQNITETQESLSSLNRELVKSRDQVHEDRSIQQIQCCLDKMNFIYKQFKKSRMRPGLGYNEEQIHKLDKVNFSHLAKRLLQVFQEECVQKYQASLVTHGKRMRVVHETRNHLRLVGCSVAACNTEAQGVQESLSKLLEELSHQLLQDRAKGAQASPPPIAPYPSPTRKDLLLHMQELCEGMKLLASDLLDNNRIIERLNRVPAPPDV

[2] = molecular target: T2, Serine/threonine-protein kinase Nek1 (Homo sapiens) (UniProt Q96PY6); settings: at 0.1 µM
T2 sequence (whole entry): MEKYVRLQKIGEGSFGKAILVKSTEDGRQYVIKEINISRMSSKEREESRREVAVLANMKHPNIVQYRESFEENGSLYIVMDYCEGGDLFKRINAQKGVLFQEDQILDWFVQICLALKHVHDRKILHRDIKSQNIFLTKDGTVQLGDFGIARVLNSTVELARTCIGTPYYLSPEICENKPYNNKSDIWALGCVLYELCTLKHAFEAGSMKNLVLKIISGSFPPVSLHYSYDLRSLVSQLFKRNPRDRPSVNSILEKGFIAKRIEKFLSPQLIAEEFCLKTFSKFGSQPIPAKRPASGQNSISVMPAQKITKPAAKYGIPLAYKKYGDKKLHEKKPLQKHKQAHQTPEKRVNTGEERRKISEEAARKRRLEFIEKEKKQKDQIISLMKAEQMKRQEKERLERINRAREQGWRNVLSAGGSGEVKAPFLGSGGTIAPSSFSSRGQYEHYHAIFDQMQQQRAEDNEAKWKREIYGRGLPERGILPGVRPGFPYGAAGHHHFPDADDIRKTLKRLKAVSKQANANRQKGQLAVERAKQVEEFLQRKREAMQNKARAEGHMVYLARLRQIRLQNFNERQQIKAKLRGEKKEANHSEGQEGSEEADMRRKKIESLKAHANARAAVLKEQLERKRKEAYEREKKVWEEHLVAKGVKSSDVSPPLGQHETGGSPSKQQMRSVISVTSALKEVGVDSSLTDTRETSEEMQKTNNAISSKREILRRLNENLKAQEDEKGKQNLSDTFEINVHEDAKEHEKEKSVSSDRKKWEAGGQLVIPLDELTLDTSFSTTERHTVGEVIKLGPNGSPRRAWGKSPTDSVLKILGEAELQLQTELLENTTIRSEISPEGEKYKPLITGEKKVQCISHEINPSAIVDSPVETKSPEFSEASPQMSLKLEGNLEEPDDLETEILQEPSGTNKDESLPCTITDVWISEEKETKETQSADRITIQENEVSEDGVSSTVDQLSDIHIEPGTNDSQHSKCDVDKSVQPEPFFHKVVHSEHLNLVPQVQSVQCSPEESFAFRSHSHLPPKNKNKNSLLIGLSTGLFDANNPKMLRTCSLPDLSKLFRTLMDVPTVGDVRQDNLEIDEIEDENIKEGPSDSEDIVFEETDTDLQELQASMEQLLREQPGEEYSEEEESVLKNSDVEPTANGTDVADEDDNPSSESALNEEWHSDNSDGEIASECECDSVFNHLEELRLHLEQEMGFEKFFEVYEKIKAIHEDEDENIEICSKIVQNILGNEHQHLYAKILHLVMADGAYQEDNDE

[3] = molecular target: T2, Serine/threonine-protein kinase Nek1 (Homo sapiens); settings: at 1 µM
[4] = molecular target: T3, Serine/threonine-protein kinase Nek2 (Homo sapiens) (UniProt P51955); settings: at 0.1 µM
T3 sequence (whole entry): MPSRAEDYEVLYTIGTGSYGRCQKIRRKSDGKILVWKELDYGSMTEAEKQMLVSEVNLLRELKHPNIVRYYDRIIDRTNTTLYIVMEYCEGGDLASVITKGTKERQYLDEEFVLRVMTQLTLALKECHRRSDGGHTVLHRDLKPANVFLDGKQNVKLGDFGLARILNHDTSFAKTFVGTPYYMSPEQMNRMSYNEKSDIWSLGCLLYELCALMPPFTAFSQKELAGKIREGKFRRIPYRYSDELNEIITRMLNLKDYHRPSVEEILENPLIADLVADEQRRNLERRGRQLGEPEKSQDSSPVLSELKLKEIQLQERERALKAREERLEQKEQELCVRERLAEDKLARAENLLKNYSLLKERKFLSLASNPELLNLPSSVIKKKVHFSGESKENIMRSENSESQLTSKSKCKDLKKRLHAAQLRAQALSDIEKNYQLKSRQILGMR

[5] = molecular target: T3, Serine/threonine-protein kinase Nek2 (Homo sapiens); settings: at 1 µM
[6] = molecular target: Serine/threonine-protein kinase Nek6 (Homo sapiens) (UniProt Q9HC98); settings: at 0.1 µM
[7] = molecular target: Serine/threonine-protein kinase Nek6 (Homo sapiens) (UniProt Q9HC98); settings: at 1 µM
[8] = molecular target: Serine/threonine-protein kinase Nek7 (Homo sapiens) (UniProt Q8TDX7); settings: at 0.1 µM
[9] = molecular target: Serine/threonine-protein kinase Nek7 (Homo sapiens) (UniProt Q8TDX7); settings: at 1 µM
[10] = molecular target: T4, Serine/threonine-protein kinase Nek9 (Homo sapiens) (UniProt Q8TD19); settings: at 0.1 µM
T4 sequence (whole entry): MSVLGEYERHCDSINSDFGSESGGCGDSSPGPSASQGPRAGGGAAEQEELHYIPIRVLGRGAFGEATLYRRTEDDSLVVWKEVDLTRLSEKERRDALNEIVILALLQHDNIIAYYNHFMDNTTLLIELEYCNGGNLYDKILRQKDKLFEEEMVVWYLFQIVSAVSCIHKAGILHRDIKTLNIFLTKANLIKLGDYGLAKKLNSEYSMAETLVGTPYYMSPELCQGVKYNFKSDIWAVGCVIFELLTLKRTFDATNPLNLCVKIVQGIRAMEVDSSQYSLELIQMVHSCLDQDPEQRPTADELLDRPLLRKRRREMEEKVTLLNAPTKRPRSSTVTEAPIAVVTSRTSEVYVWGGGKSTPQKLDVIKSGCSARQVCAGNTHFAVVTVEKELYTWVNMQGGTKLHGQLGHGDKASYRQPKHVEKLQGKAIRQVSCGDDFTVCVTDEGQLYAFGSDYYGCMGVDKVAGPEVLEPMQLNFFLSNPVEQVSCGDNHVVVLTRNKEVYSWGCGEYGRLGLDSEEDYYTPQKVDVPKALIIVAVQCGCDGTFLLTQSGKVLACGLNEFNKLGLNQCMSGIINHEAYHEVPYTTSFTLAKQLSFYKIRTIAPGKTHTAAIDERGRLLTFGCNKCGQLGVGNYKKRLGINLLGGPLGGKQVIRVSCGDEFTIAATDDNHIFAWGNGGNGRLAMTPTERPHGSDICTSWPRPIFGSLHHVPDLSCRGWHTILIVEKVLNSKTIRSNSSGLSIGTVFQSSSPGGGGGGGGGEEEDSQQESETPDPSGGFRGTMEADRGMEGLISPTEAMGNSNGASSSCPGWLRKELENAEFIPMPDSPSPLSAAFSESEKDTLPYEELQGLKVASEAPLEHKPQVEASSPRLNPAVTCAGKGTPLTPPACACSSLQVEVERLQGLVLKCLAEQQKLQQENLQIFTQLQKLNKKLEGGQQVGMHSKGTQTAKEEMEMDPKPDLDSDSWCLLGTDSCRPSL

[11] = molecular target: T4, Serine/threonine-protein kinase Nek9 (Homo sapiens); settings: at 1 µM
[12] = molecular target: Serine/threonine-protein kinase PLK1 (Homo sapiens) (UniProt P53350); settings: at 0.1 µM
[13] = molecular target: Serine/threonine-protein kinase PLK1 (Homo sapiens) (UniProt P53350); settings: at 1 µM
[14] = molecular target: T5, Dual specificity protein kinase TTK (Homo sapiens) (UniProt P33981); settings: at 0.1 µM
T5 sequence (whole entry): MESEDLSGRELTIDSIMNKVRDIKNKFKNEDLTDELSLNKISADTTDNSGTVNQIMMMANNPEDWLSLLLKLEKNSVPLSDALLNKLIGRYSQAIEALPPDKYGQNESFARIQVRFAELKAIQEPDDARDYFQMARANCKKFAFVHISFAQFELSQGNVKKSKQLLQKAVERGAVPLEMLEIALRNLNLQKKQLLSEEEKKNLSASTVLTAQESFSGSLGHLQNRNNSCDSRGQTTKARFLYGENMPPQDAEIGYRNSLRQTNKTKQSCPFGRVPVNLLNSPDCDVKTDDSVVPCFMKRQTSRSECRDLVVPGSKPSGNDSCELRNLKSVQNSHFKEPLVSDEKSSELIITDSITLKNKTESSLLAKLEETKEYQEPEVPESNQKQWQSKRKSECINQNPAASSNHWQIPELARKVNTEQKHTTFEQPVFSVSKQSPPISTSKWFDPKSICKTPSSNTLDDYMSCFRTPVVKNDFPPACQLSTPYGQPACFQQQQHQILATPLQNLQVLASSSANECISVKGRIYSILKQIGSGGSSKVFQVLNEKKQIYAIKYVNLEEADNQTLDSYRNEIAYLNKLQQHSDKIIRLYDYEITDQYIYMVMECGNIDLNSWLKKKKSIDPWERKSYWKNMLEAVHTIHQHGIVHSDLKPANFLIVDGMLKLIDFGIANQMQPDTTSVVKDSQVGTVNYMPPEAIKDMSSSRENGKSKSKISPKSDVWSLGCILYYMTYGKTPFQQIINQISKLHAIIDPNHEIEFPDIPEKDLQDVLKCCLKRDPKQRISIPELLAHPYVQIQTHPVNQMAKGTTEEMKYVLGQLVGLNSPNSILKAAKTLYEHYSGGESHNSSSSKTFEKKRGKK

[15] = test system: T6, Receptor-type tyrosine-protein kinase FLT3 (Homo sapiens), P36888 [D835Y]; settings: at 1 µM
T6 sequence (whole entry): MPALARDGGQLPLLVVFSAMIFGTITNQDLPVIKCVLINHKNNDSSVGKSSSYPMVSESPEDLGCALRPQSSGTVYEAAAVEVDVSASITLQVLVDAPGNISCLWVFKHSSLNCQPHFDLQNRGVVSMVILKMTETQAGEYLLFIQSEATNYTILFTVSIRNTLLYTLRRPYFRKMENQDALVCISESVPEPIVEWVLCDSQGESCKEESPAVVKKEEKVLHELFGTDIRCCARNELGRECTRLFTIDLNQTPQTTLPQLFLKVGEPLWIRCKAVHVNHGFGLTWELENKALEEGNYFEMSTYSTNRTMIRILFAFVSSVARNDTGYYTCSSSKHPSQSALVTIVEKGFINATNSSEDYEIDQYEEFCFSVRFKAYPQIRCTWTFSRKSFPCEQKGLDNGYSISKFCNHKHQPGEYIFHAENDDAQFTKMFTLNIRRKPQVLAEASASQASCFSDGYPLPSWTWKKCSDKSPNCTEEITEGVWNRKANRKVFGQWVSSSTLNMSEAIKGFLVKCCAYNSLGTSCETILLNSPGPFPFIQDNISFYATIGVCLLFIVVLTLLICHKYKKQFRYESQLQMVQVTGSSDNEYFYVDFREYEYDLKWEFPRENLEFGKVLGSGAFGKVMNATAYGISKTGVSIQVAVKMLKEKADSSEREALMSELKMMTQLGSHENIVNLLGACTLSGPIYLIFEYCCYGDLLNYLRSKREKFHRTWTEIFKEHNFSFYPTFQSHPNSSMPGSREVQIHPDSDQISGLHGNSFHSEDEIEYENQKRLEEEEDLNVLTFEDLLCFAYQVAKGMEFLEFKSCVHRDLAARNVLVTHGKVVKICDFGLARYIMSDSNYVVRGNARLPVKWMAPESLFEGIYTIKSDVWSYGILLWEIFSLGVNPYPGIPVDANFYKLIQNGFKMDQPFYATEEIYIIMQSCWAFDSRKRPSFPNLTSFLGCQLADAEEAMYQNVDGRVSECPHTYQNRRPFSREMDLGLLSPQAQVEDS

[16] = molecular target: Vascular endothelial growth factor receptor 3 (Homo sapiens) (UniProt P35916); settings: at 0.1 µM
[17] = molecular target: Vascular endothelial growth factor receptor 3 (Homo sapiens) (UniProt P35916); settings: at 1 µM
[18] = molecular target: Macrophage colony-stimulating factor 1 receptor (Homo sapiens) (UniProt P07333); settings: at 0.1 µM
[19] = molecular target: Macrophage colony-stimulating factor 1 receptor (Homo sapiens) (UniProt P07333); settings: at 1 µM
[20] = molecular target: Tyrosine-protein kinase Fyn (Homo sapiens) (UniProt P06241); settings: at 0.1 µM
Chain of Tyrosine-protein kinase Fyn (Homo sapiens) (P06241 2-537 limits assumed): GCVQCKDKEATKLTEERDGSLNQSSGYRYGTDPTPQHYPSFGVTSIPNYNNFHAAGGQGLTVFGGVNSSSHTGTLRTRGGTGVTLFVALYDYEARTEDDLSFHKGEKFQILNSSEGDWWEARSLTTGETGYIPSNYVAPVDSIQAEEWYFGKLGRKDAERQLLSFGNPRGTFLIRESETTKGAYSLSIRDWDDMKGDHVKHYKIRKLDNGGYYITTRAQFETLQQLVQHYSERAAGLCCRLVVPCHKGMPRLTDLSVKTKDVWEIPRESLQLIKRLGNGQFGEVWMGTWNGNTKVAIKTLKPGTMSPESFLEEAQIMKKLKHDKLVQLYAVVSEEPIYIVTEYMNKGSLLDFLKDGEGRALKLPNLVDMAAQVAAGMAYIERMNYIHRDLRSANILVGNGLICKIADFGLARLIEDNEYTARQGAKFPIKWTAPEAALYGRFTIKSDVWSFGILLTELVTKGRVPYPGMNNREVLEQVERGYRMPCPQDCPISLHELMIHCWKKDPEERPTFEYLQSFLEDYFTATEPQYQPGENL

Chain of Vascular endothelial growth factor receptor 3 (Homo sapiens) (P35916 whole entry): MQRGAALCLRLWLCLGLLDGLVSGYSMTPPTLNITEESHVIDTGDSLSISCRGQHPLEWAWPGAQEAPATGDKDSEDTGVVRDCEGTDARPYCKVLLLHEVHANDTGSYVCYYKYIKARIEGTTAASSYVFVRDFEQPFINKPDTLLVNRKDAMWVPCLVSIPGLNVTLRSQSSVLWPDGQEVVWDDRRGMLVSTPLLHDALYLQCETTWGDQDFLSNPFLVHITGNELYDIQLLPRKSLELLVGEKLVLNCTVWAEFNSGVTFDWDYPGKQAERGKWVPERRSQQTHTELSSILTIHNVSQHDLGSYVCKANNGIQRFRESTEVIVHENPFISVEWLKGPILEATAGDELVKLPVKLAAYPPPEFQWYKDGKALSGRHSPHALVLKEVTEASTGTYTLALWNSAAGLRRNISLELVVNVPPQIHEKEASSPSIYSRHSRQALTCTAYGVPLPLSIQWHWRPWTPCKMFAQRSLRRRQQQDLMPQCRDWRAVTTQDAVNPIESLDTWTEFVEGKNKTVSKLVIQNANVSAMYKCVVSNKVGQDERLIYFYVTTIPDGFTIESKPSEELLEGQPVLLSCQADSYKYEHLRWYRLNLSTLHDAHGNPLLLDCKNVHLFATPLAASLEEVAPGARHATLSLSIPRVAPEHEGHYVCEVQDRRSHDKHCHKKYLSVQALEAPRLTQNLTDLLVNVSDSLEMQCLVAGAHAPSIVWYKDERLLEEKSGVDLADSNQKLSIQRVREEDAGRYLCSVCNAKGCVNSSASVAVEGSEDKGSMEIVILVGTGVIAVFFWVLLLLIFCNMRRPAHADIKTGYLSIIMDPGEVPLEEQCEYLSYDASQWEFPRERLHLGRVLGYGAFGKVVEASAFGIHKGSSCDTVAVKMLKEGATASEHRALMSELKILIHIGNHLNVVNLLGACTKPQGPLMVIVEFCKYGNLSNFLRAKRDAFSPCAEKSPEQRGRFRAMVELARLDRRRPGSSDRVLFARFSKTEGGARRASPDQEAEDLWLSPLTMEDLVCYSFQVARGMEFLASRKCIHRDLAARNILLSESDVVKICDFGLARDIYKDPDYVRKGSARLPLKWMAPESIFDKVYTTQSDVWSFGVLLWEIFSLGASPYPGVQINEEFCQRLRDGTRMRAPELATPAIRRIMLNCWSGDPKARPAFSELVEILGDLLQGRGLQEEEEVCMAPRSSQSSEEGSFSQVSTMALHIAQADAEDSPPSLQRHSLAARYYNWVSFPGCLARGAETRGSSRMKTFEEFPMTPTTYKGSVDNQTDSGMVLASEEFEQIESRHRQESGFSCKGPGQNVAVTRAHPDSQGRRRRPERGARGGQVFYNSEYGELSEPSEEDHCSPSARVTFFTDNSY
Chain of Serine/threonine-protein kinase PLK1 (Homo sapiens) (P53350 whole entry): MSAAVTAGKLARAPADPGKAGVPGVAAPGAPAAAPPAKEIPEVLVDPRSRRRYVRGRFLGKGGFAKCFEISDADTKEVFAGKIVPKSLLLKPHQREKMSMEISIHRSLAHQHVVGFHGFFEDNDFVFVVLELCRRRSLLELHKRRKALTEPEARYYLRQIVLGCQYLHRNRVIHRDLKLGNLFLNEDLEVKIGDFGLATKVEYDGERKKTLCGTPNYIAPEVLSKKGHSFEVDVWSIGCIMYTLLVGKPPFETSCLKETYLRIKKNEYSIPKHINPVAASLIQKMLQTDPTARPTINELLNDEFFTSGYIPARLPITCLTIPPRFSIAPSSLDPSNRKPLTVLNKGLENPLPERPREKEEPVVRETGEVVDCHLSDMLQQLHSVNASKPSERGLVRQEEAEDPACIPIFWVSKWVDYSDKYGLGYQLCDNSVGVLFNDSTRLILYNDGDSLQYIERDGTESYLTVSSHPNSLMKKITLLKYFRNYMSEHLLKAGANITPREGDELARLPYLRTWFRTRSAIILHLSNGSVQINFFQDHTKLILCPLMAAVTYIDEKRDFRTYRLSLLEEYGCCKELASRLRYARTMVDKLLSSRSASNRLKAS
Chain of Serine/threonine-protein kinase Nek7 (Homo sapiens) (Q8TDX7 whole entry, looked up): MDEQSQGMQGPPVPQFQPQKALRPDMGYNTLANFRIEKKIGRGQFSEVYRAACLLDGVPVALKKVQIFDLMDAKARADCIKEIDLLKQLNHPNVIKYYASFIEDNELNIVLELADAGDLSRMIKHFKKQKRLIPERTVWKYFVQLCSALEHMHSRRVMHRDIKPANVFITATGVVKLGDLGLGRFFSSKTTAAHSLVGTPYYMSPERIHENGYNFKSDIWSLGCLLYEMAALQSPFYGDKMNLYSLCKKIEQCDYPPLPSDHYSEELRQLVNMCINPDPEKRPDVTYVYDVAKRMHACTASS
Chain of Serine/threonine-protein kinase Nek6 (Homo sapiens) (Q9HC98 whole entry): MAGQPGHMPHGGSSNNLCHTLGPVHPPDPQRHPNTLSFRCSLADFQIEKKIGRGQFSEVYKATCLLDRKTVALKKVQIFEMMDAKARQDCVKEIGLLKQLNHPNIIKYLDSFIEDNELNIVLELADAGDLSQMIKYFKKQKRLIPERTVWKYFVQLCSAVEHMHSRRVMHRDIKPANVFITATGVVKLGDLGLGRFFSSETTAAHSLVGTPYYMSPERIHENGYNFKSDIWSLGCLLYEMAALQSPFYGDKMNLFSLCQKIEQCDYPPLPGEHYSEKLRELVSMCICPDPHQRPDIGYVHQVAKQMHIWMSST
Chain of Macrophage colony-stimulating factor 1 receptor (Homo sapiens) (P07333 whole entry): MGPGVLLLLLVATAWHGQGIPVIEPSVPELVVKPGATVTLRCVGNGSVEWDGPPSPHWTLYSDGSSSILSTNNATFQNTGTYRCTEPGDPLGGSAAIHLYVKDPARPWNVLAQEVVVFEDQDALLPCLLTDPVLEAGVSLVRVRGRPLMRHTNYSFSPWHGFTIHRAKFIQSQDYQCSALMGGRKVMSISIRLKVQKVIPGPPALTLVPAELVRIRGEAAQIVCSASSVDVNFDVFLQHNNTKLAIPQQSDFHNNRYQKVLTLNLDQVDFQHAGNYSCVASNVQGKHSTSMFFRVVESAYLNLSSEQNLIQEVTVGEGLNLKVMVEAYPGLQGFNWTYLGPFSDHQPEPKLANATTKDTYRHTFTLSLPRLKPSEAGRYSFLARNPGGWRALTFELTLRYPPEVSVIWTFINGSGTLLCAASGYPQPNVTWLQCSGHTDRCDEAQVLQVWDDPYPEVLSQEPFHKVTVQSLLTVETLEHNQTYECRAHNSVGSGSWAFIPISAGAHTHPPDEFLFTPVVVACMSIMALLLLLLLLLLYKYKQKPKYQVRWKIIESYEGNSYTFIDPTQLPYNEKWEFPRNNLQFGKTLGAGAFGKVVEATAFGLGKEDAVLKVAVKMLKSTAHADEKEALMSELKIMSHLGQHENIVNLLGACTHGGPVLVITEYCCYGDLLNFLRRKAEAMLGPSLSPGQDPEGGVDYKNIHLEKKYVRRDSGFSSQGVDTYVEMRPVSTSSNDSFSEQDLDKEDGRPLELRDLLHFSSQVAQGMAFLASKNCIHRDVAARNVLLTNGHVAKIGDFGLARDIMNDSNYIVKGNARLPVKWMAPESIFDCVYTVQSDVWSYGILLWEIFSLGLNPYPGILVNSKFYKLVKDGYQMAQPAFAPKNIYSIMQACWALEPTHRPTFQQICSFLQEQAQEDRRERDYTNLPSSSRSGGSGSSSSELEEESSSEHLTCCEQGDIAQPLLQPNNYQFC

With `COc1cccc(-n2ncc3c(N/N=C/c4ccncc4)ncnc32)c1` the inhibition [1] was 9.13%, the inhibition [2] was 3.6% and the inhibition [3] was 12.5%. For the same compound, the inhibition [4] was 5.11%, the inhibition [5] was 5.47% and the inhibition [6] was 4.03%. For the same compound, the inhibition [7] was 3.93%, the inhibition [8] was 2.45% and the inhibition [9] was 3.46%. The inhibition [10] was 7.16%, the inhibition [11] was 6.71% and the inhibition [12] was 2.19%. For the same compound, the inhibition [13] was 3.32%, the inhibition [14] was 8.59% and the inhibition [15] was 52.1%. For the same compound, the inhibition [16] was 9.86%, the inhibition [17] was 38.4% and the inhibition [18] was 6.17%. For the same compound, the inhibition [19] was 30.2% and the inhibition [20] was 26.5%.
Compound `Fc1ccc(-c2ncn(C3CCNCC3)c2-c2ccnc(Oc3ccccc3)n2)cc1` has an inhibition [1] of 3.7%, an inhibition [2] of 1.07% and an inhibition [3] of 1.73%. The inhibition [4] was 3.29%, the inhibition [5] was 1.85% and the inhibition [6] was 7.63%. For the same compound, the inhibition [7] was 2.1%, the inhibition [8] was 2.34% and the inhibition [9] was 6.68%. It also gave an inhibition [10] of 2.53%, an inhibition [11] of 5.18% and an inhibition [12] of 3.38%. For the same compound, the inhibition [13] was 3.09%, the inhibition [14] was 6.21% and the inhibition [15] was -0.44%. For the same compound, the inhibition [16] was -7.44%, the inhibition [18] was -0.76% and the inhibition [19] was 3.02%. The inhibition [20] was -2.88%.
